Test results from PubChem BioAssay (NCATS).
Results filed as inconclusive are left out. The source made the active and inactive calls. Unless noted, the call rests on the fitted dose curve; in most records, active means well fitted curve in the direction sought with a large enough effect; inconclusive means small, poorly fitted or top-dose-only effect, or another doubt; inactive means no such curve, though single readings can be large; an effect the other way counts as inactive or inconclusive.

Experiments:
[1] = biological target: Lysosomal acid glucosylceramidase (Homo sapiens) (UniProt P04062); experiment: Glucocerebrosidase-p2 (AID 348; in the data active means potency below about 10 µM; further: potency means the concentration at half of the fitted maximal effect); details: purified GBA, blue fluorogenic substrate, 40 min
Chain of Lysosomal acid glucosylceramidase (Homo sapiens) (P04062 whole entry, looked up): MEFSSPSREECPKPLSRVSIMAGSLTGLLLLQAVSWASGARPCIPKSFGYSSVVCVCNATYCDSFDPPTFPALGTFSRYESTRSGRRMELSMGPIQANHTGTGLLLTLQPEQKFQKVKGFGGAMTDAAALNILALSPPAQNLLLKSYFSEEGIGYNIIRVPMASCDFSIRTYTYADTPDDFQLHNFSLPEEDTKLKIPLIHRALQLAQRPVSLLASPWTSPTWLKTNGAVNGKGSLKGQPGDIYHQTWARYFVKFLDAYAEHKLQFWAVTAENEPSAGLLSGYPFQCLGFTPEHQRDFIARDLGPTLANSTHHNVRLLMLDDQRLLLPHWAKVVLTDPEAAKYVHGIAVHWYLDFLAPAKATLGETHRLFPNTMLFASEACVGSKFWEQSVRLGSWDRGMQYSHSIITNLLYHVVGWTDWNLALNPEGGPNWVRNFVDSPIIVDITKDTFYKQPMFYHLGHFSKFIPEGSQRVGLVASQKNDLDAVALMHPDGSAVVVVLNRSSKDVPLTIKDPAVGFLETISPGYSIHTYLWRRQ
How it was run: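 Compounds titrated from 0.6 nM upwards against 0.2 nM enzyme in pH 5.9 citric acid/KH2PO4, taurocholate, tween-20; blue fluorogenic substrate 80 uM, 40 min room temperature, stopped and read Ex 365/Em 440 for AC50.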

[2] = AP1 Signaling Pathway (AID 357; active means well fitted curve in either direction with a large enough effect, not every such curve was filed as active;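 further: ME-180 reporter cells stimulated with EGF at its EC50 level; on the % scale 0 is the no-effect control and ±100 the full control effect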); details: ME-180 AP-1-bla reporter, EGF-induced, beta-lactamase ratio, 5 h; at 7.69 µM (top of the series) unless noted
How it was run: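 Cells are seeded overnight, exposed to compound titrations and an EC50 level of EGF for 5 hours at 37 °C, then loaded with CCF4 dye for 2.5 hours. Beta-lactamase activity under the AP-1 element is read as a blue/green ratio.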

[3] = biological target: Cytochrome P450 1A2 (Homo sapiens) (UniProt P05177); experiment: p450-cyp1a2 (AID 410; calls by dose curve; further: potency means the concentration at half of the fitted maximal effect)
Chain of Cytochrome P450 1A2 (Homo sapiens) (P05177 whole entry, looked up): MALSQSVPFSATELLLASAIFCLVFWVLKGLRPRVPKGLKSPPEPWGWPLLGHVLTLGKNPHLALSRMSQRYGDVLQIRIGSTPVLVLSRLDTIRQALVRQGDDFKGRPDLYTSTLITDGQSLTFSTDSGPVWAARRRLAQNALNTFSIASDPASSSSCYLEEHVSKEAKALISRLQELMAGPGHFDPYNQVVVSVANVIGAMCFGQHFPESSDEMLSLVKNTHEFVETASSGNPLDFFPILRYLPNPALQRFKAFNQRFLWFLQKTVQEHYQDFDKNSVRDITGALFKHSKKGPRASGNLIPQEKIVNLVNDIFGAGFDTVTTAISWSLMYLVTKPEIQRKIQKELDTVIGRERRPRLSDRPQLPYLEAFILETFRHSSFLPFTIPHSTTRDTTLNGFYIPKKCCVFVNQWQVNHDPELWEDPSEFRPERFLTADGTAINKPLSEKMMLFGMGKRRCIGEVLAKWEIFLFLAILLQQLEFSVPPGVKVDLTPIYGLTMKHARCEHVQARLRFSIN
How it was run: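 20nM CYP1A2 with 100uM Luciferin-ME (at Km) in 100mM KPO4; compound preincubated 10 min, NADPH regeneration added, 60 min at room temperature. Luciferin quantified by luminescence after detection reagent; normalized to 57 uM furafylline.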

[4] = NFAT Signaling Pathway (AID 444; active means well fitted curve in either direction with a large enough effect, not every such curve was filed as active;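 further: carbachol stimulus at about its EC50 of 1 µM final; on the % scale 0 is the no-effect control and ±100 the full control effect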); details: Jurkat NFAT-bla M1, carbachol, beta-lactamase ratio, 5 h; at 7.69 µM (top of the series) unless noted
How it was run: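 Jurkat cells with NFAT-driven β-lactamase reporter and co-expressed M1 receptor, stimulated with carbachol (final 1 uM, ~EC50), compound titration, 5 h at 37 °C. CCF4 loaded 1 h at RT; 460/530 nm ratio gave %activity and AC50.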

[5] = Stat Signaling Pathway (AID 446; active means well fitted curve in either direction with a large enough effect, not every such curve was filed as active;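 further: ME-180 cervical cancer cells given 40 pM IL-6 alongside compound; SIE-controlled beta-lactamase reporter measured as 460/530 nm FRET emission ratio; on the % scale 0 is the no-effect control and ±100 the full control effect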); details: ME-180 SIE beta-lactamase reporter, IL-6 stimulated, 5 h; at 7.69 µM (top of the series) unless noted
How it was run: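 ME-180 SIE-bla cells; overnight plating; cpd + IL-6 40 pM, 5 h, 37 C; LiveBLAzer 2.5 h RT; 460/530 nm emission ratio. Normalized to 300 pM IL-6 and 125 nM JAK inhibitor controls.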

[6] = biological target: Glucocorticoid receptor (Homo sapiens) (UniProt P04150); experiment: GR-GFP Redistribution (AID 450;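 active means compounds whose dose series gives a full or clear partial fitted curve of increased nuclear translocation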; further: potency means the concentration at half of the fitted maximal effect); details: U2OS GR-GFP nuclear translocation, laser cytometry, 2 h
Chain of Glucocorticoid receptor (Homo sapiens) (P04150 whole entry, looked up, the tested form may be a part): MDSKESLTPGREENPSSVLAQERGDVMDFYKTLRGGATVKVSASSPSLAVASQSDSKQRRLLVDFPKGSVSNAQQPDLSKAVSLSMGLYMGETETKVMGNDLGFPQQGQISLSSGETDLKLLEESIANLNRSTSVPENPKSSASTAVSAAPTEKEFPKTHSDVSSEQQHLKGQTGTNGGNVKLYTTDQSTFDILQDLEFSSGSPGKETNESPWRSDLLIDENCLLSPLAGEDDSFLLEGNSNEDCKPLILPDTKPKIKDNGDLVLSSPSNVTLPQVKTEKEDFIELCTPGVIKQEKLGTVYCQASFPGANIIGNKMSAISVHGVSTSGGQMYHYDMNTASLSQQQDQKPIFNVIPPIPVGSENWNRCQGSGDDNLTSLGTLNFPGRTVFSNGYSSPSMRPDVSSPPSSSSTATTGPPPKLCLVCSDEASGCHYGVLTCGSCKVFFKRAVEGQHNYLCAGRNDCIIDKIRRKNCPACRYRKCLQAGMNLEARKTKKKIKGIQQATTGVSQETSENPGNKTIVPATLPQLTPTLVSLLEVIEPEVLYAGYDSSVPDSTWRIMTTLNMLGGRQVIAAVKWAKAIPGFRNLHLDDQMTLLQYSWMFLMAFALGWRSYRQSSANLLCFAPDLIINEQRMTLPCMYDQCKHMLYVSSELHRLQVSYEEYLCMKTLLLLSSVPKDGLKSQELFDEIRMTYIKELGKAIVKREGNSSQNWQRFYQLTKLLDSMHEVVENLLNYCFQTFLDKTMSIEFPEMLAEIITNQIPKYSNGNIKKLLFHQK

[7] = biological target: Glucocorticoid receptor (Homo sapiens) (UniProt P04150); experiment: GR-EFC Redistribution (AID 451; calls by dose curve; further: potency means the concentration at half of the fitted maximal effect); details: CHO-K1 GR-EFC translocation, beta-gal luminescence, 2 h
How it was run: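 CHO-K1 cells expressing nuclear EA and GR-ED fragments of b-gal; compounds titrated up to 46 uM final, 2 h at 37 C. GR nuclear translocation read as complemented b-gal luminescence after 1 h RT detection.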

[8] = biological target: Mitogen-activated protein kinase 10 (Mus musculus) (UniProt Q61831); experiment: JNK3 AlphaScreen Assay (AID 530; active means well fitted curve in either direction with a large enough effect, not every such curve was filed as active;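 further: kinase came from lysate of stimulated human HepG2 cells; signal reports phosphorylation of biotinylated GST-cJun 1-79 at Ser73 with 10 µM ATP; on the % scale 0 is the no-effect control and ±100 the full control effect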)
How it was run: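 Pre-activated (IL-1β/TNFα) JNK3 in HepG2 lysates phosphorylates biotin-GST-cJun(1-79), 10 uM ATP; anti-phospho-cJun(Ser73) AlphaScreen read at room temperature, pH 7.6 Tris buffer. Compounds pre-incubated 15 min as titrations.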

[9] = biological target: 3',5'-cyclic-AMP phosphodiesterase 4B (Homo sapiens) (UniProt Q07343); experiment: qHTS Assay for Inhibitors of PDE-IV (AID 607; active means well fitted activation curve with a large enough effect in the main read-out, with a control signal flat, not every such curve was filed as active; further: % of control where 0% means no effect)
Chain of 3',5'-cyclic-AMP phosphodiesterase 4B (Homo sapiens) (Q07343 whole entry, looked up): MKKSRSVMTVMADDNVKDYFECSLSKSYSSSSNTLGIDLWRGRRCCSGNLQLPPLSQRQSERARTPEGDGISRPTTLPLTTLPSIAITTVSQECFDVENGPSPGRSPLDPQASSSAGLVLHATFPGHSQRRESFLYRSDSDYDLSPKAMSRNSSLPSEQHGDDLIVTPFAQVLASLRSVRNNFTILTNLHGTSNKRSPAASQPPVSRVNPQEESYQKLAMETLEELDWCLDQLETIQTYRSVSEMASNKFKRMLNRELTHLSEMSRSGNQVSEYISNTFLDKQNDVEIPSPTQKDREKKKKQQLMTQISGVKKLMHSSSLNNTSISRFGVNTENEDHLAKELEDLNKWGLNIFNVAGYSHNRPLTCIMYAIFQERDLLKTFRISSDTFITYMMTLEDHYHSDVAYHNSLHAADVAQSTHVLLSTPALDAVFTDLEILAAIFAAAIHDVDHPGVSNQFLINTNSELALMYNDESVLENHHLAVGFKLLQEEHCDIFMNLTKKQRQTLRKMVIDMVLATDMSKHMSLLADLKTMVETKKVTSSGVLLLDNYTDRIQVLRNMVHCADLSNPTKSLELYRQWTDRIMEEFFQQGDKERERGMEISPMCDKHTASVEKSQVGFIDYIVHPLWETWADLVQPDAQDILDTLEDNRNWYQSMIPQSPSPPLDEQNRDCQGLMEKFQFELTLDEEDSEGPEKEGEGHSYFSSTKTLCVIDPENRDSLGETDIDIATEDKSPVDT
How it was run: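 ACTOne HEK293 cells carry a modified cAMP-gated CNG channel and express endogenous PDE4; plated 1000 cells/well, compounds up to 22.9 uM final. Membrane-potential dye fluorescence (ex 535/em 590) was read; parental cells received 10 uM forskolin + 100 uM RO 20-1724.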

[10] = qHTS Assay for Lipid Storage Modulators (AID 1519; calls by dose curve); details: Drosophila S3 cells, BODIPY lipid droplet/cell ratio, laser cytometry, cells loaded with oleic acid; for activity change, negative = inhibition: at 57.5 µM (top of the series)
How it was run: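 Cells seeded at 5,000 per well were treated with compounds over a concentration series and loaded with oleic acid (400 uM, as added). Lipid droplet fluorescence (488 nm excitation, 500-530 nm channel) was read by laser-scanning cytometry and normalized to 20 uM Triacsin C.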

[11] = biological target: Dual specificity protein kinase CLK4 (Homo sapiens) (UniProt Q9HAZ1); experiment: qHTS Assay for Inhibitors of CDC-like Kinase 4 (Kinase-Glo Assay) (AID 1770); further: on the % scale 0 is the no-effect control and ±100 the full control effect; nearly all actives have a fitted effect of over 65% in size
Chain of Dual specificity protein kinase CLK4 (Homo sapiens) (Q9HAZ1 whole entry, looked up): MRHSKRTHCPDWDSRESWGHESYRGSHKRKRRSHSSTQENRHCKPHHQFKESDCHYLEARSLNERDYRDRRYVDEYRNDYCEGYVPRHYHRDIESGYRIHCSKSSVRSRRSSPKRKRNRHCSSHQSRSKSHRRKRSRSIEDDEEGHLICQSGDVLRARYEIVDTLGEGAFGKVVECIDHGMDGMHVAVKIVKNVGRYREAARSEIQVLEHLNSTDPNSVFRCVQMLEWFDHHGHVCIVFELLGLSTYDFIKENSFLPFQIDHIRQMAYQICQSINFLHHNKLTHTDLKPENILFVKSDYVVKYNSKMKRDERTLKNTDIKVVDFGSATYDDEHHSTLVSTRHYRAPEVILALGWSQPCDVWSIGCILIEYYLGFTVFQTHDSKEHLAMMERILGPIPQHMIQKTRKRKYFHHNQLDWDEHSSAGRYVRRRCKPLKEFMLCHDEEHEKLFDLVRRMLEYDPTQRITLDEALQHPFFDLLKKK
How it was run: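 Recombinant human Clk4 (25 nM) phosphorylated RS repeat peptide (100 uM) with 1 uM ATP in Tris pH 7.5/MgCl2/EGTA/DTT/Triton buffer for 4.5 h at room temperature. Residual ATP was quantified by Kinase-Glo luciferase luminescence.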

[12] = biological target: Dual specificity protein kinase CLK4 (Homo sapiens) (UniProt Q9HAZ1); experiment: qHTS Assay for Inhibitors of CDC-like Kinase 4 (ADP-Glo Assay) (AID 1771); further: on the % scale 0 is the no-effect control and ±100 the full control effect; nearly all actives have a fitted effect of over 70% in size
How it was run: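 25 nM Clk4 with 100 uM RS repeat peptide and 1 uM ATP (final) in buffer with 2 mM MgCl2, 0.5 mM EGTA, 2.5 mM DTT, 0.01% Triton X-100; 1 h at room temperature; ADP-Glo luminescence for ADP formed.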

[13] = biological target: Dual specificity protein kinase CLK4 (Homo sapiens) (UniProt Q9HAZ1); experiment: qHTS Assay for Inhibitors of CDC-like Kinase 4 (ADP-FP Assay) (AID 1795); further: on the % scale 0 is the no-effect control and ±100 the full control effect; nearly all actives have a fitted effect of over 60% in size
How it was run: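 Recombinant human Clk4 (6.25 nM) phosphorylated RS repeat peptide (100 uM) with 1 uM ATP in Tris pH 7.5/MgCl2/EGTA/DTT/Triton buffer for one hour. ADP was quantified by Transcreener competitive fluorescence polarization against an ADP calibration curve.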

[14] = biological target: Ubiquitin carboxyl-terminal hydrolase 1 (Homo sapiens) (UniProt O94782); experiment: Inhibitors of USP1/UAF1: Pilot qHTS (AID 504865);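 further: rhodamine fluorescence freed from ubiquitin-rhodamine substrate followed over time; top concentration of the series differs between compounds; on the % scale 0 is the no-effect control and ±100 the full control effect; nearly all actives have a fitted effect of over 35% in size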
Chain of Ubiquitin carboxyl-terminal hydrolase 1 (Homo sapiens) (O94782 whole entry, looked up): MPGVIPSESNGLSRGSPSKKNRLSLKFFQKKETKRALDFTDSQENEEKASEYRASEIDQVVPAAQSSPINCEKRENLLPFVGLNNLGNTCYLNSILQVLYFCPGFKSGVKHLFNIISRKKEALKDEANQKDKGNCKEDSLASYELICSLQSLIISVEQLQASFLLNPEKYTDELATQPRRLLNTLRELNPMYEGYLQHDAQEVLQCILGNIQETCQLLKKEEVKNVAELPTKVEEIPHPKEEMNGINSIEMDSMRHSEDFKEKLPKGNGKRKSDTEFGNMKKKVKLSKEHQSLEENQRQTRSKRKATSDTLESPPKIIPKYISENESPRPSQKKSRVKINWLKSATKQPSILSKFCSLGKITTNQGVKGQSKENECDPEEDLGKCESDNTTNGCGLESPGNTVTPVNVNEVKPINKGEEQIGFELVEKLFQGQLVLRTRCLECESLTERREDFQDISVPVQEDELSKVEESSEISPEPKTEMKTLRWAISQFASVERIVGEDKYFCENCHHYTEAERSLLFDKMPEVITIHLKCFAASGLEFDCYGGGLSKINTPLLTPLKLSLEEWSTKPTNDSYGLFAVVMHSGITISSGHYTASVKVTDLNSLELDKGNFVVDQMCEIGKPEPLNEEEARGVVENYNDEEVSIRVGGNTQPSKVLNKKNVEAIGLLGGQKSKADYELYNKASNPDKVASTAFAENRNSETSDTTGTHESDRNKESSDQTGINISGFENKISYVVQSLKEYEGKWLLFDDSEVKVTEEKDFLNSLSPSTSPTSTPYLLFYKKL
How it was run: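 USP1/UAF1 complex (1nM) preincubated with compound 15 min at room temperature, then Ub-Rho substrate (150nM final) added. Fluorescence read kinetically at 480/540 nm, 6 reads every 60 seconds. Buffer: 50mM HEPES pH 7.8, 0.5mM EDTA, 0.1 mg/ml BSA, 1mM TCEP, 0.01% Tween-20.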

[15] = Primary qHTS for small molecule stabilizers of the endoplasmic reticulum resident proteome: Secreted ER Calcium Modulated Protein (SERCaMP) assay (AID 1508630); further: on the % scale 0 is the no-effect control and ±100 the full control effect
How it was run: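 GLuc-SERCaMP-expressing SH-SY5Y cells, pretreated 16 h with compound, are challenged with thapsigargin to empty ER calcium stores; after 4 h, coelenterazine is added directly to the medium and luminescence is imaged.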

[16] = measured here: cell count channel max response
[17] = measured here: lipid channel max response

Structure (SMILES)	Potency [1]	activity change, negative = inhibition [2]	Potency [3]	activity change, negative = inhibition [4]	activity, negative = inhibition [5]	Potency [6]	Potency [7]	outcome [8]	Potency [9]	activity change, negative = inhibition [10]	max response [10, 16]	max response [10, 17]	Potency [11]	Potency [12]	Potency [13]	Potency [14]	Potency [15]
CN(C)c1ncc2nc(-c3cc(F)cc(F)c3)c(=O)n(C[C@H]3CCCO3)c2n1	> 11.4 µM (inactive)	19.6% (inactive)	0.0794 µM (active)	9.35% (inactive)	29.3% (inactive)	> 9.22 µM (inactive)	> 46 µM (inactive)	inactive	inactive	7.12% (inactive)	15.3%	23.7%	inactive	inactive	inactive	inactive	inactive
Cc1nc2cnc(Nc3ccccc3)nc2n(CCC#N)c1=O	> 11.4 µM (inactive)	-11.3% (inactive)	0.631 µM (active)	-3.1% (inactive)	-19.6% (inactive)	> 9.22 µM (inactive)	> 46 µM (inactive)	inactive	inactive	-7.58% (inactive)	-11.1%	-20.1%	inactive	inactive	inactive	inactive	inactive
Cn1cc(-c2nc3cnc(N4CCNCC4)nc3n(C)c2=O)c2ccccc21	> 11.4 µM (inactive)	4.46% (inactive)	15.8 µM (active)	6.17% (inactive)	25.8% (inactive)	> 9.22 µM (inactive)	> 46 µM (inactive)	inactive	inactive	6.84% (inactive)	11.6%	17.7%	inactive	inactive	inactive	inactive	inactive
Cc1nc2cnc(N(C)C)nc2n(CCC#N)c1=O	> 11.4 µM (inactive)	-8.9% (inactive)	10 µM (active)	-13.7% (inactive)	-1.16% (inactive)	> 9.22 µM (inactive)	> 46 µM (inactive)	inactive	inactive	2.74% (inactive)	4.56%	5.95%	inactive	inactive	inactive	inactive	inactive
Cc1nc2cnc(N3CCN(C)CC3)nc2n(CCC#N)c1=O	> 11.4 µM (inactive)	9.68% (inactive)	12.6 µM (active)	-13.7% (inactive)	-9.15% (inactive)	> 9.22 µM (inactive)	> 46 µM (inactive)	inactive	inactive	4.33% (inactive)	7.54%	9.36%	inactive	inactive	inactive	inactive	inactive
